About 83,000 compounds went through this panel and 20% of them were active in at least one assay; those are over-represented in the sample as a whole.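 Method: cells in 96-well plates; compound added at one concentration; 48 h incubation; percent growth measured; values under 10 scored active.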 Values without a mark were called inactive. Active and inactive are the calls of the source.

In the test the test system is A549/ATCC NSCLC. Nature of the test: NCI-60 one-dose screen, 48 h (100 = growth as untreated, 0 = no growth, -100 = all killed). As to conditions: 10 µM unless noted.
Consider `O=C(/C=C/c1ccc(Cl)cc1)c1ccc(NC(=O)N2CCN(c3cc4c(cc3F)c(=O)c(C(=O)O)cn4C3CC3)CC2)cc1`, for which the growth is 95.8%.
Consider `O=C(/C=C(/C=C/c1csc2ccccc12)OB(F)F)/C=C/c1csc2ccccc12`, for which the growth is 70.1%.
Turning to `CN1CCN(C(=O)[C@]23CCC(C)(C)C[C@H]2C2=CC[C@@H]4[C@@]5(C)C/C(=C/c6cccnc6)C(=O)C(C)(C)[C@@H]5CC[C@@]4(C)[C@]2(C)CC3)CC1`, the growth is 47%.
Turning to `CC1=CCC(OC(=O)C(C)(O)CCC(O)(C(=O)OC2(C)C=CC(O)(C(C)C)CC2)C(C)C)(C(C)C)CC1` (stereo not drawn), the growth was 101%.
For the molecule `NC1=NN=C(N)C1=Cc1cc2ccccc2n2nnnc12`, the growth was 103%.
The same measure for `COc1ccc(NC(N)=NCCCOc2ccc(F)cc2)cc1`: 73.1%; for `O=C1c2ccc3c4c(ccc(c24)C(=O)N1CCCNCc1ccccc1)C(=O)N(CCCNCc1ccccc1)C3=O`: -91.1% (active).
The same measure for `O=C(NCCNc1nccc(-c2c(-c3cccc(F)c3)nc3sccn23)n1)c1ccc(Cl)cc1`: 34.8%.
The same measure for `C=C1C(=O)O[C@H]2[C@H]1CC/C(COC(=O)NCCc1c[nH]c3ccc(OC)cc13)=C\CC[C@@]1(C)O[C@@H]21`: 64.2%.
For `COc1cc(CC(=O)c2ccc(O)c(OC)c2)ccc1O`, the growth is 79.5%.
The same measure for `CCN(CC)c1ccc(/C=N/NC(=O)CSc2nc3ccccc3c(=O)n2CCc2ccc(S(N)(=O)=O)cc2)c(O)c1`: 25.4%.
For `Cc1ccc(-n2c3c(c(-c4ccccc4)c2-c2ccccc2)C2=NCCN2C=N3)cc1` the value was 93.7%; for `CN1CCN(C(=O)[C@]23CCC(C)(C)C[C@H]2C2=CC[C@@H]4[C@@]5(C)C/C(=C/c6ccncc6)C(=O)C(C)(C)[C@@H]5CC[C@@]4(C)[C@]2(C)CC3)CC1`, 43.8%; for `C=C(C)[C@@H]1CC[C@]2(C(=O)N3CCN(C)CC3)CC[C@]3(C)[C@H](CC[C@@H]4[C@@]5(C)C/C(=C/c6cccnc6)C(=O)C(C)(C)[C@@H]5CC[C@]43C)[C@@H]12`, 49.4%.
On to `N/C(=N\C(N)=N\c1nc2ccccc2s1)c1cccc(Cl)c1`, for which the growth is 9.74% (active).
The same measure for `CCOC(=O)Nc1ccc(-c2ccc3c(c2)NC(=O)/C3=C\c2ccc[nH]2)cc1`: 103%; for `CCNC(=O)Oc1ccc(/C(=C(\C)c2ccccc2)c2ccc(OCCN(CC)CC)cc2)cc1`: 65.5%.
The same measure for `CCOC(=O)/C(C#N)=C1/NNC(=Nc2cccnc2)S1`: 85.3%.
The same measure for `COc1cccc(-c2nc3occn3c2-c2ccnc(NCCCNS(=O)(=O)c3ccc(C(F)(F)F)cc3)n2)c1`: 89.7%; for `CC(=O)Nc1ccc(-n2cnc3cc(-c4ccc(OCCN5CCCCC5)cc4)ccc32)cc1`: -3.26% (active).
`Cn1ccnc1C(=O)/C=C/c1ccc(CC(=O)Nc2ccc(Cl)cc2)cc1`: the growth was 6% (active).
With `C=CCN1C(=O)/C(=C/C(=O)OC)S/C1=N\NC(=O)c1cc2ccc1/C=C\c1ccc(cc1)/C=C\2`, the growth was 94.8%.
With `COc1ccc(/C=C(\C#N)n2nc3cccc(F)c3n2)cc1`, the growth is 98.1%.
For `N/C(=N\C(N)=N\c1nc2ccccc2s1)c1cnccn1` the value was 21.1%; for `Cc1c(C(=O)NCCC(=O)NO)sc2ncnc(Nc3ccc(NC(=O)Nc4cccc(C(F)(F)F)c4)cc3)c12`, 104%; for `O=C(Nc1ccc(-c2ccc3c(c2)NC(=O)/C3=C\c2ccc[nH]2)cc1)NC1CC1`, 102%.
As for `S=c1cc(S)c2cc(Br)ccc2[nH]1`, the growth was 89.5%.
For `CCCCOc1ccc(/C=N/Nc2cc(C)nc3ccc(Br)cc23)cc1` the value was 34.5%; for `N/C(=N\C(N)=N\c1nc2ccccc2s1)c1ccnc(Br)c1`, 61.3%.
The same measure for `COc1cc(NC(C)CCCNC(=O)CCC(=O)NCCCNCCCCCCCCNCCCNC(=O)CCC(=O)NCCCC(C)Nc2cc(OC)cc3cccnc23)c2ncccc2c1` (stereo not drawn): 63%; for `COc1cc2nc(-c3ccc(C(F)(F)F)cc3)cc(OCCCN3CCOCC3)c2cc1OC`: 29%; for `O=C(Cn1c[n+](CC(=O)c2ccc(-c3ccccc3)cc2)c2ccccc21)Nc1cccc2cccnc12`: 59.9%.
For `CC(Oc1ccc(C(=O)O)cc1C(F)(F)F)c1ccc(Oc2ccccc2)cn1` (stereo not drawn) the value was 99.9%; for `O=C(Nc1ccc(F)cc1)Nc1ccc(NC(=O)c2cc(Cl)nc3ccccc23)cc1`, 79.8%.
As for `O=C(CCN1CCCC1)Nc1ccc2c(Nc3ccc(F)cc3)c3ccccc3nc2c1`, the growth is -21.8% (active).
`CC(Sc1nc2ccccc2c(=O)n1CCc1ccc(S(N)(=O)=O)cc1)C(=O)Nc1ccc(Cl)cc1` (stereo not drawn): the growth was 69.6%.
In the case of `O=C(N/N=C/c1cc2ccccc2n2nnnc12)Nc1ccccc1`, the growth is 97.7%.
For `CC1(C)CC(=O)C2=C(C1)N(c1ccc(F)cc1F)C(N)=C(C#N)C2c1cc(Br)ccc1F` (stereo not drawn) the value was 79.3%.

(Values after PubChem BioAssay (NCI).)
